Screening data from PubChem BioAssay.
SRC2 inh – human SRC2 (NCOA2) inhibition | 0.17% of 370,000 active | HEK293 GAL4-SRC2 luciferase reporter, luminescence | inhibition, % at 9 µM | AID 651957;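 active means inhibition above the mean inhibition of all tested compounds plus 3 SD, set per campaign, cut at about 52% in these data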;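 further: 0% = DMSO treated cells and 100% = cells given Gossypol at 36 µM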
NCOA1 inh – human NCOA1 inhibition; Q15788; HEK293 GAL4-SRC1 luciferase reporter, luminescence; inhibition, % at 3.6 µM; 0.12% of 360,000 active; AID 588354;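 active means inhibition above the campaign mean plus 3 SD, with each screening campaign given its own cutoff, cut at about 60% in these data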;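 further: 0% = DMSO treated cells and 100% = gossypol at 36 µM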
GalR3 antag – blocks the human galanin receptor 3; O60755; HEK293 GalR3-CNG cAMP membrane potential fluorescence; galR3 body fused to GalR1 C-terminus; inhibition, % at 3 µM; 0.44% of 360,000 active; AID 651719;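 active means inhibition above the screen-wide average plus 3 SD, cut at about 13% in these data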;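 further: forskolin and galanin both at EC90 stimulate the cells; cAMP rise reported by CNG channel membrane potential dye signal; 0% = forskolin plus galanin with DMSO and 100% = forskolin alone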
SRC3 inh – inhibits human SRC3 coactivator. HEK293 GAL4-SRC3 luciferase reporter, luminescence. inhibition, % at 3.6 µM. 0.17% of 360,000 active. AID 588352;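 active means inhibition above a per-campaign cutoff, the mean of all compounds plus 3 SD, cut at about 60% in these data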;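 further: 0% = DMSO-treated cells and 100% = gossypol-treated cells at 36 µM; higher means less SRC3-driven luciferase light from the GAL4 reporter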
NR2F2 inh – inhibitors of human COUP-TFII (NR2F2) | 0.7% of 370,000 active | AID 686940 | P24468 | inhibition, % at 8.6 µM | HEK293T NGFI-A luciferase reporter, luminescence;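 active means inhibition above a per-plate cutoff, mean inhibition of test wells between control levels plus 3 SD, cut at about 38% in these data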;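 further: cells cotransfected with COUP-TFII expression vector driving the NGFI-A reporter; 0% = median of COUP-TF2 test wells and 100% = reporter-only cells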
NR5A2 inv ag – suppresses constitutive activity of human LRH-1 | 0.13% of 360,000 active | inhibition, % at 3.6 µM | O00482 | AID 602396 | HEK293T StAR-luciferase reporter, LRH-1 transfected, 24 h;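 active means inhibition above the mean inhibition of all tested compounds plus 3 SD, cut at about 73% in these data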;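 further: 0% = DMSO wells and 100% = reporter-only cells lacking LRH-1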
VP16 Luc counter – counter-screen for COUP-TFII antagonists: inhibitors of VP16 | shares compounds with NR2F2 inh | HEK293 Gal4-VP16 luciferase reporter, luminescence | inhibition, % at 8.5 µM | 25% of 2,500 active | AID 687007; in the data active means inhibition above about 13%
NR2F2 inh conf – COUP-TFII (NR2F2) inhibition, confirmation assay; shares compounds with NR2F2 inh; HEK293 NGFI-A luciferase reporter, luminescence; inhibition, % at 8.5 µM; 45% of 2,500 active;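 active means mean inhibition over three repeats above a set limit taken from the earlier primary screen, cut at about 38% in these data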;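 further: 100% = cells given the luciferase reporter alone without the COUP-TF2 vector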
* = called active by the depositor; i = inactive; x = no result shown. Only some compounds are listed: those with a hit (about 1.1% of all), similar ones and a draw of the others.

SMILES	SRC2 inh	NCOA1 inh	GalR3 antag	SRC3 inh	NR2F2 inh	NR5A2 inv ag	VP16 Luc counter	NR2F2 inh conf
CCc1nc(NCc2ccccn2)c2oc3ccccc3c2n1	17.7	12.3	-4.6	26.1	39.0*	25.7	-13.8	14.8
CC1CCc2c(sc(NC(=O)CSc3ncn[nH]3)c2C#N)C1 (configuration not stated)	82.0*	44.2	-5.7	53.4	85.9*	46.8	79.9*	84.1*
CCOC(=O)Cc1nn(Cc2nc(-c3ccc(C#N)cc3)cs2)c(=O)c2ccccc12	23.2	3.2	-0.3	10.5	39.4*	-11.3	16.8*	16.7
O=C(COC(=O)c1ccc[nH]c1=O)Nc1ccc(S(=O)(=O)N2CCCC2)cc1	5.2	-16.2	-3.3	1.0	2.0	6.5	x	x
COc1ccccc1NS(=O)(=O)c1ccc(-c2cnc(C3CC3)o2)cc1	1.2	17.0	-2.8	9.1	-13.9	6.6	x	x
CN1CCN(Cc2c(O)ccc3occ(C(=O)c4ccccc4)c23)CC1	-18.7	1.1	-1.6	6.0	15.9	-3.1	x	x
CCCOc1ccc(C(=O)Nc2cccnc2)cc1	-38.6	-95.5	-10.8	-104.9	-23.9	-97.9	x	x
COC(=O)[C@]12C[C@H](CC(=O)N3CCCC3)C(=O)N(Cc3cccc4ccccc34)C1=C[C@H](C1CCCC1)O[C@@H]2C	2.4	x	x	x	1.9	x	x	x
CCOCCOC(=O)c1[nH]c2c(c1C)C(=O)CC(c1ccc(OC)c(OC)c1)C2 (configuration not stated)	2.3	-1.6	-1.3	5.8	46.1*	9.0	-4.1	7.1
O=C(NCc1ccc(C(=O)NC2CCCC2)cc1)c1cccc(Br)c1	-6.7	x	x	x	-7.8	x	x	x
O=C(NCc1cccc(Cl)c1)c1cc(COc2ccc3ncccc3c2)on1	-2.9	18.7	-2.8	27.7	68.0*	17.2	0.4	55.1*
O=C(NC1CCCCN(Cc2cccc(Cl)c2)C1=O)c1cccc(C(F)(F)F)c1 (configuration not stated)	-6.9	x	x	x	1.4	x	x	x
N#C[C@@H]1N[C@H](CO)[C@@H]1c1ccccc1	21.7	x	x	x	-13.8	x	x	x
O=C(Nc1nccs1)C1CCN(S(=O)(=O)c2cccs2)CC1	4.4	-3.1	-3.5	6.2	11.3	9.5	x	x
COc1cc2[nH]c(C(=O)Nc3ccc4c(c3)OCCO4)cc2c(OC)c1OC	2.1	14.7	-1.7	6.9	-28.4	-16.7	x	x
CC(=O)c1cn(CC(=O)Nc2ccccc2)c2ccccc12	17.1	17.0	-8.8	19.1	47.4*	40.7	-5.9	19.0
CCOc1cc(C2C3=C(CCCC3=O)Nc3ccc4ncccc4c32)ccc1O (configuration not stated)	-0.2	-28.5	6.5	5.4	-5.2	-6.7	x	x
CCc1ccc(-c2nc(CN3CCC(C(=O)N4CCN(c5ccccc5)CC4)CC3)c(C)o2)cc1	2.5	-6.9	-6.7	-0.9	42.3*	6.2	6.4	15.5
Cc1cccc(Nc2ncnc3ccc(Br)cc23)c1	42.2	31.5	-1.7	39.7	44.9*	15.4	-7.7	16.0
CNC(=O)NC(=O)C(C)OC(=O)c1c2c(nc3ccccc13)/C(=C/c1cccs1)CC2 (configuration not stated)	10.8	7.0	-2.1	9.7	45.7*	-26.8	-36.8	-15.0
Cc1ccc(C#N)c(SCc2cc3c(cc2Cl)OCO3)n1	-24.5	-2.6	-4.9	5.0	-3.0	11.2	x	x
C=CC(=O)N1C/C(=C/c2ccc(Cl)cc2)C(=O)/C(=C\c2ccc(Cl)cc2)C1	59.6*	i	-2.5	-159.4	90.0*	49.1	85.4*	101.5*
O=C(CCl)Nc1ccc(C(=O)NCC2COc3ccccc3O2)cc1 (configuration not stated)	44.2	x	x	x	39.9*	x	66.6*	25.1
COc1ccc2cc3c(N)nn(C(=O)c4ccccc4Cl)c3nc2c1	39.0	74.1*	-2.2	60.4	45.2*	50.3	23.0*	35.9
CCCOc1ccc(NC(=O)CC2C(=O)N(C)C(=S)N2Cc2cccs2)cc1 (configuration not stated)	-0.5	6.8	-2.2	-0.1	-3.3	12.2	x	x
SMILES	SRC2 inh	NCOA1 inh	GalR3 antag	SRC3 inh	NR2F2 inh	NR5A2 inv ag	VP16 Luc counter	NR2F2 inh conf
O=C(O)c1ccc(C=Nn2c(-c3ccc(F)cc3)n[nH]c2=S)cc1	10.8	x	x	x	-19.8	x	x	x
c1ccc2c(c1)[nH]c1c(N3CCC4(CC3)OCCO4)ncnc12	x	4.0	x	1.9	x	7.9	x	x
Cc1nn(C2CCS(=O)(=O)C2)c(Cl)c1/C=C/C(=O)OCC(=O)c1cc(C)n(-c2ccc(F)cc2)c1C (configuration not stated)	15.2	14.6	-6.6	16.4	63.1*	25.1	0.3	37.4*
c1ccc(-c2cc(CSc3nc4ccccc4[nH]3)on2)cc1	-13.4	-0.2	-6.3	21.6	40.0*	-4.6	-7.5	13.7
O=C(NCc1ccc(Cl)cc1)O[C@H]1CC[C@@]23CCCN2C(=O)CCC[C@H]3C1	x	x	x	x	-0.4	x	x	x
O=C(c1ccccc1)N1CCN(c2ncnc3sc4c(c23)CCC4)CC1	39.9	16.6	-4.8	16.4	40.0*	-8.3	-7.2	10.4
C=CCN1C(C(=O)OC)CN(Cc2cn(Cc3ccc(Cl)cc3)nn2)CCS1(=O)=O (configuration not stated)	6.1	x	x	x	5.0	x	x	x
COC(=O)[C@H]1C[C@@]2(N3CCCC3)c3ccccc3N[C@H]2N1S(C)(=O)=O	-15.6	x	x	x	1.5	x	x	x
Cn1nnnc1SCc1ccc(C(=O)Nc2nccs2)cc1	-36.7	-24.2	-7.1	-70.7	-29.2	-65.6	x	x
Cc1cc(C)nc(SCc2nnc(SCC(N)=O)n2Cc2ccco2)n1	-13.4	-3.4	-1.0	18.6	38.8*	-2.8	11.0	11.4
CCOc1ccc(C(=O)CCC(=O)Nc2ccc(C)c(S(=O)(=O)N3CCCCC3)c2)cc1	-10.8	0.6	0.4	11.3	-8.5	6.5	x	x
CC(=O)N1CCCC(c2cc(C(=O)Nc3ccccc3)no2)C1 (configuration not stated)	44.5	24.9	-8.7	31.2	41.0*	32.5	16.6*	59.1*
COc1ccc(-c2cnc3c(NC=O)cc(-c4ccc(S(C)(=O)=O)cc4)cn23)cc1OC	12.0	6.1	-7.1	-11.9	14.1	50.5	x	x
Cc1ccc(NC(=O)c2ccc(Nc3c([N+](=O)[O-])cc([N+](=O)[O-])cc3[N+](=O)[O-])cc2)cc1	40.7	-30.7	-5.0	46.0	70.4*	-1.3	3.1	47.0*
O=C(NCc1ccccc1)c1cc(C2CCCN(C(=O)C3CCCCC3)C2)on1 (configuration not stated)	4.0	-21.2	-3.8	-6.2	101.4*	-3.4	-15.7	-16.2
O=C(CSc1nc2nc(-c3cccs3)cc(C(F)(F)F)c2c(=O)[nH]1)C(F)(F)F	34.1	17.2	-10.3	16.6	38.1*	-13.1	-3.2	36.5
O=C(COC(=O)c1cc(S(=O)(=O)N2CCOCC2)ccc1F)NCc1ccc2c(c1)OCO2	43.5	-11.4	-3.7	-3.6	47.0*	5.2	-8.0	-8.2
